# In the supplement of paper PMC10600219:
# Structures can show the parent of a compound that is named as a salt. Over roughly 2,800 compounds, “cell viability relative to vehicle” has its median near 1.1; the lowest 2% begin near 0.19. The sample as a whole holds a higher share of the lowest values than the screen did.
# Tested on: NCI-H2228 parental
# Test: cell viability relative to vehicle (fraction of vehicle); NCI-H2228 is an ALK-positive lung cancer line and DTP means drug-tolerant persister; higher = less growth inhibition
# Conditions: 100 nM; treatment time 6 days
# Procedure, shortened: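 The 3114-agent TargetMol anti-cancer compound library was tested at 100 nM for 6 days on parental NCI-H2228 cells and on persister cells derived with 1000 nM of a targeted drug for 13 days. ATP readout by the CellTiter-Glo 3D Cell Viability Assay gave cell viability relative to DMSO vehicle-treated cells.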
row,SMILES,cell viability
1,CN1CCc2c(c3ccccc3n2Cc2ccc(C(=O)NO)cc2)C1 [Tubastatin A HCl],1.02
2,Cn1cc(CNCC2CCN(c3ncc(C(=O)NO)cn3)CC2)c2ccccc21 [Quisinostat],0.159
3,Cn1cc(C[C@@H](N)C(=O)O)c2ccccc21 [Indoximod],1.11
4,CCCN1CCN(c2ccc(C(=O)NC3(C(=O)NCC#N)CCCCC3)cc2)CC1 [Balicatib],1.07
5,CC(C)=CCC[C@](C)(O)[C@H]1CC[C@]2(C)[C@@H]1[C@H](O)C[C@@H]1[C@@]3(C)CC[C@H](O)C(C)(C)[C@@H]3[C@@H](O[C@@H]3O[C@H](CO)[C@@H](O)[C@H](O)[C@H]3O[C@@H]3O[C@@H](C)[C@H](O)[C@@H](O)[C@H]3O)C[C@]12C [Ginsenoside Rg2],1.15
6,CCCCCCCCOC(=O)c1cc(O)c(O)c(O)c1 [Octyl gallate],1.03
7,CC[C@@](C)(Nc1ccnc(-c2c[nH]c3ncccc23)n1)C(=O)NCC(F)(F)F [Decernotinib],1.12
8,COc1cc2ncnc(Nc3cccc(Cl)c3)c2cc1OC,0.877
9,O=C(Nc1cccc(Cl)c1)Nc1ncc(CCNc2ncnc3ccsc23)s1 [SNS-314 Mesylate],0.126
10,"COc1cc(/C=C/C(=O)OC[C@H]2O[C@H](O[C@]3(CO)O[C@H](CO)[C@@H](O)[C@@H]3OC(=O)/C=C/c3cc(OC)c(O)c(OC)c3)[C@H](O)[C@@H](O)[C@@H]2O)cc(OC)c1O [3,6'-Disinapoyl sucrose]",0.963
11,Fc1ccc(-n2cc(CCCCN3CCC4(CC3)OCc3ccccc34)c3ccccc32)cc1 [Siramesine hydrochloride],1.13
12,COc1ccc(-c2cc3c(C)nc(N)nc3n([C@H]3CC[C@H](OCCO)CC3)c2=O)cn1,0.485
13,COc1cccc(-c2cc(F)ccc2[C@H]2Cc3nc(N)nc(C)c3C(=O)N2)n1,0.171
14,Oc1ccc(-c2cc(=S)ss2)cc1 [Desmethylanethol trithione],1.03
15,Cc1cc(C#N)c(N)s1 [2-Amino-5-methyl-3-thiophenecarbonitrile],0.811
16,COCCNc1cc(NC(=O)N2CCCc3cc(CN4CCN(C)CC4=O)c(C=O)nc32)ncc1C#N [Roblitinib],1.13
17,COc1ccc2[nH]c(C(=O)c3ccccc3)cc2c1,0.197
18,O=C(CCCCCCNC(=O)c1cnc(N(c2ccccc2)c2ccccc2Cl)nc1)NO [Citarinostat],1.03
19,CC(C)c1cc(-c2n[nH]c(=O)n2-c2ccc3c(ccn3C)c2)c(O)cc1O [Ganetespib],0.118
20,CCc1c2c(nc3ccc(OC(=O)N4CCC(N5CCCCC5)CC4)cc13)-c1cc3c(c(=O)n1C2)COC(=O)[C@]3(O)CC [Irinotecan hydrochloride trihydrate],1.11
21,CC[C@@]1(O)C(=O)OCc2c1cc1n(c2=O)Cc2cc3c(CN(C)C)c(O)ccc3nc2-1 [Topotecan hydrochloride],0.0837
22,CCc1c2c(nc3ccc(O)cc13)-c1cc3c(c(=O)n1C2)COC(=O)[C@]3(O)CC,0.0693
23,CCc1c2c(nc3ccc(OC(=O)N4CCC(N5CCCCC5)CC4)cc13)-c1cc3c(c(=O)n1C2)COC(=O)[C@]3(O)CC [Irinotecan],0.939
24,CC[C@@]1(O)C(=O)OCc2c1cc1n(c2=O)Cc2cc3cc(O)ccc3nc2-1 [Hydroxy Camptothecine],0.0691

row,SMILES,cell viability
1,CC[C@@]1(O)C(=O)OCc2c1cc1n(c2=O)Cc2cc3cc(O)ccc3nc2-1 [10-Hydroxycamptothecin],0.0838
2,CC(C)C(C(=O)O)N1C(=O)C(=Cc2ccc(Br)cc2)SC1=S (stereo not drawn),1.04
3,COc1ccc(-c2oc3cc(O)cc(O)c3c(=O)c2O)cc1 [kaempferide],1.13
4,OC[C@H]1O[C@@H](Oc2cc(O)cc(/C=C/c3ccc(O[C@@H]4O[C@H](CO)[C@@H](O)[C@H](O)[C@H]4O)cc3O)c2)[C@H](O)[C@@H](O)[C@@H]1O [Mulberroside A],1.07
5,N[C@@H](CO)C(=O)O [serine],1.06
6,COc1ccc(C(=C2C(=O)Nc3ccccc32)c2ccc(OC)cc2)cc1,1.05
7,S=C(N/N=C1/CCCc2cccnc21)N1CCN(c2ccccn2)CC1,1.09
8,C/C(=N\NC(=S)N1CCC1)c1ccccn1,0.136
9,CN(C)C(=S)NN=C(c1ccccn1)c1ccccn1,0.212
10,COc1cc(OC)cc(C(=O)Nc2ccc(Cl)c(-c3nc4ccc(N(C)C)cc4[nH]3)c2)c1 [HhAntag],1.03
11,NC(=O)c1ccc(OCCCN2CC3CCCC3C2)cc1 (stereo not drawn),1.17
12,COc1c(Nc2ncc(Cl)c(N[C@H]3[C@@H](C(N)=O)[C@@H]4C=C[C@H]3C4)n2)ccc2c1CC[C@@H](N1CCOCC1)CC2,0.799
13,Cc1[nH]c2ccccc2c1CCNCc1ccc(/C=C/C(=O)NO)cc1 [Panobinostat],0.094
14,CN(C)Cc1ccc(S(=O)(=O)n2ccc(/C=C/C(=O)NO)c2)cc1 [Resminostat hydrochloride],1.02
15,Cc1[nH]c2ccccc2c1CCNC(=O)c1cccs1,1.06
16,CC(C)c1cc2c(c(O)c1O)[C@@]13CCCC(C)(C)[C@@H]1C[C@@H]2OC3=O [Carnosol],1.04
17,O=C1C=C2C=C[C@@H](O)[C@H](O)[C@H]2O1 [griffonilide],1.11
18,N#CN=C(NCCCCCCOc1ccc(Cl)cc1)Nc1ccncc1,0.0557
19,N=C(NCCCCCCNC(=N)NC(=N)Nc1ccc(Cl)cc1)NC(=N)Nc1ccc(Cl)cc1 [Chlorhexidine],1.08
20,N=C(NCCCCCCNC(=N)NC(=N)Nc1ccc(Cl)cc1)NC(=N)Nc1ccc(Cl)cc1 [Chlorhexidine hydrochloride],0.965
21,CN1CCN(C(=O)C2C(C(=O)O)[C@H]3CC[C@@H]2O3)CC1 (stereo partly drawn),0.955
22,O=C1CSc2ccccc2N1Cc1cccc(C(F)(F)F)c1,1.04
23,OC[C@@H](O)[C@@H](O)[C@@H](O)[C@@H](O)CO [Allitol],1.13
24,Cn1cc(-c2nc(N[C@@H]3CCCC[C@@H]3N)c(F)c3c2C(=O)NC3)cn1 [TAK-659 hydrochloride],1.01
